Source: PubChem (SRMLSC)
Abs 340nm = compound absorbs light at 340 nm; compound absorbance at 340 nm, fold over control; fold change at 10 µM; 65,000 tested, under 10 active; AID 708;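 active = at 10 µM dose, initial 340 nm absorbance at least 2 fold that of control wells; inactive = change under 2 fold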;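 also: initial absorbance extrapolated from kinetic A340 decline of NADH oxidation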
NADH enzymes = inhibitors of enzymes used to reach an NAD/NADH endpoint | coupled PK/LDH NADH assays, four targets | AID 774 | IC50, µM (doses to about 10 µM), for inactives: top-dose inhibition | actives 0.02% (n = 65,000);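 active = single-dose screening hits from any of four coupled enzyme assays that gave an IC50 when retested across doses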;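 also: the DPM-DC format reads NADH fluorescence rather than 340 nm absorbance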
Spn MK inh = S. pneumoniae mevalonate kinase inhibition; purified MK, PK/LDH-coupled NADH absorbance 340 nm; inhibition, % at 10 µM; actives 0.48% (n = 65,000); AID 555;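 active = ranked among the strongest by inhibition in the single 10 µM screen, a fixed top-ranked set picked for dose follow-up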
PMK inhibit = inhibitors of Streptococcus pneumoniae phosphomevalonate kinase; inhibition, % at 10 µM; actives 0.49% (n = 65,000); purified PMK, PK/LDH-coupled NADH absorbance 340 nm;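 active = top-ranked compounds by inhibition in the single 10 µM screen, taking a fixed number of the strongest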;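 also: 0% = full reaction with DMSO carrier and 100% = background rate without enzyme reaction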
DPM-DC inhibit = inhibitors of Streptococcus pneumoniae diphosphomevalonate decarboxylase. purified DPM-DC, PK/LDH coupled NADH fluorescence. calls only at 10 µM. actives 0.49% (n = 65,000). AID 556;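 active = the 320 compounds with the highest percent inhibition in the single-dose primary screen, excluding strongly autofluorescent ones, cut at about 32% in these data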;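 also: kinetic rate of NADH fluorescence loss reporting ADP formed by the decarboxylase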
Autofluor 339 = intrinsic fluorescence of library compounds, ex339/em460 – biochemical, MLSMR library, data from DPM-DC assay, artefact control, profiling panel; compound autofluorescence, ex339/em460 nm, NADH buffer; stronger effect = higher value; 1 = no-compound wells, NADH background; fluorescence fold increase at 10 µM; actives 5.5% (n = 65,000); AID 709;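 active = at 10 µM, mean starting fluorescence two-fold or more over control wells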;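 also: signal is the first read of a kinetic run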
Numbers without * were called inactive; i = inactive; nt = no result shown; + = active, no number. The list is not random: actives were taken first. Their share in the collection is about 6.8%.

SMILES | Abs 340nm | NADH enzymes | Spn MK inh | PMK inhibit | DPM-DC inhibit | Autofluor 339
c1coc(-c2nnc(-c3ccc4c(c3)OCO4)o2)c1 | 1.07 | 4.0% | 8.0 | 0.0 | nt | 2.2*
COC(=O)CSc1nc(C2CC2)cc(C(F)(F)F)c1C#N | 0.99 | 7.0% | 0.0 | 16.0 | i | 1.14
CCOC(=O)C1=C(C)NC(=O)NC1c1cc(Br)c(O)c(OC)c1 (centres undefined) | 1.03 | 13.0% | 10.0 | 8.0 | i | 0.78
CCOC(=O)N1CCC(Nc2nc3ccccc3nc2NS(=O)(=O)c2ccc(Cl)cc2)CC1 | 1.21 | 5.0% | 4.0 | 1.0 | i | 1.32
COc1ccccc1-c1nc(C#N)c(N2CCN(Cc3ccccc3)CC2)o1 | 1.02 | 18.0% | 12.0 | 13.0 | i | 3.1*
Cc1cccc(NC(=O)c2cc(-c3ccco3)nc3ccccc23)n1 | 1.09 | 4.0% | 1.0 | 6.0 | nt | 4.94*
CCC(Sc1nc(=O)cc(N)n1-c1ccccc1)C(=O)Nc1ccc(Cl)cn1 (centres undefined) | 1.03 | 4.0% | 4.0 | 8.0 | i | 1.08
COc1ccccc1N1CCN(CCc2n[nH]c(=S)n2-c2ccccc2)CC1 | 1.11 | 15.0% | 46.0* | 0.0 | i | 1.08
CCCNC(=O)c1c(C)cc(=O)oc1C | 1.22 | 12.0% | 0.0 | 16.0 | i | 2.06*
CCOC(=O)c1cc(C#N)c(NCc2ccccc2)nc1C | 1.05 | 2.0% | 0.0 | 5.0 | i | 1.7
CCN(CC)S(=O)(=O)c1csc(C(=O)NCc2ccccc2)c1 | 1.04 | 3.0% | 9.0 | 0.0 | i | 1.05
CCCCNC(=O)NS(=O)(=O)c1ccc(NS(=O)(=O)c2ccccc2)cc1 | 1.03 | 2.0% | 3.0 | 2.0 | i | 1.1
O=C(CSc1cccc2cccnc12)N1CCCC1 | 1.04 | 3.0% | 1.0 | 4.0 | nt | 3.94*
CN(C)S(=O)(=O)c1cccc(-c2nnc(SCc3ccc4c(c3)OCCO4)o2)c1 | 0.98 | 5.0% | 10.0 | 6.0 | i | 1.03
Cc1nc2ccccc2cc1C(=O)NCc1ccco1 | 0.98 | 3.0% | 0.0 | 12.0 | i | 0.99
N#Cc1nc(COc2ccc(-c3ccccc3)cc2)oc1NCCCN1CCOCC1 | 1.02 | 2.0% | 7.0 | 0.0 | i | 1.14
Cc1ccc2oc(-c3ccc(NC(=O)c4ccc5c(c4)OCO5)cc3)nc2c1 | 1.07 | 2.0% | 0.0 | 4.0 | nt | 3.66*
Cc1cccc(N2C(N)=C(C#N)C(C#N)(C#N)C2c2ccccc2)c1 (centres undefined) | 1.03 | 12.0% | 11.0 | 0.0 | i | 2.7*
CCCCn1c(=O)[nH]c(=O)c2c1nc(COC(=O)c1c(C)noc1C)n2CCC | 1.2 | 5.0% | 9.0 | 6.0 | i | 1.21
COC(=O)c1c(C#N)c(N)nc2c1CCCC2 | 1.06 | 6.0% | 12.0 | 0.0 | nt | 3.79*
C=CCn1c(-c2cccs2)nc2nc3ccccc3nc21 | 1.02 | 1.0% | 0.0 | 13.0 | nt | 1.39
CCCc1cc(=O)[nH]c(/N=C(/NC(=O)c2ccccc2)Nc2ccc3c(c2)OCCO3)n1 | 1.07 | 2.0% | 6.0 | 0.0 | i | 1.04
CCOC(=O)Nc1nnc(-c2ccc(OC)c(OC)c2)s1 | 1.08 | 11.0% | 9.0 | 12.0 | nt | 3.71*
CN1CCN(c2nc(-c3cccs3)cc(C(F)(F)F)n2)CC1 | 1.07 | 2.0% | 7.0 | 0.0 | i | 1.22
O=C(COc1ccccc1)NCc1nnc(SCC(=O)Nc2nccs2)n1-c1ccccc1 | 1.05 | 2.0% | 0.0 | 7.0 | i | 1.04
SMILES | Abs 340nm | NADH enzymes | Spn MK inh | PMK inhibit | DPM-DC inhibit | Autofluor 339
Cc1ccc(S(=O)(=O)Nc2ccccc2C(N)=O)cc1 | 1.06 | 3.0% | 0.0 | 6.0 | nt | 3.89*
Cc1ccc2c(c1)NC(=O)C(CC(=O)N(C)Cc1ccccc1)O2 (centres undefined) | 1.02 | 0.0% | 1.0 | 0.0 | i | 1.11
O=C(c1cccs1)N(CCO)Cc1cc2cc3c(cc2[nH]c1=O)OCCO3 | 1.15 | 7.0% | 0.0 | 1.0 | i | 2.55*
COC(=O)c1ccc(C(=O)OC)c(N)c1 | 1.03 | 3.0% | 6.0 | 0.0 | nt | 3.95*
c1ccc2c(c1)[nH]c1c(N3CCOCC3)ncnc12 | 1.1 | 5.0% | 3.0 | 2.0 | i | 1.68
CC1=CC(c2ccccc2)n2nc(NS(=O)(=O)c3ccc(C)cc3)nc2N1 (centres undefined) | 1.06 | 8.0% | 7.0 | 9.0 | nt | 2.23*
